Screens from PubChem BioAssay.
RORgamma inh – qHTS for inhibitors of ROR gamma transcriptional activity. 5.4% of 310,000 active. Drosophila S2 Gal4-RORgamma UAS-luciferase reporter, 20 h. Potency, µM (series often up to 53.6 µM), inactives show top-dose activity change, negative = inhibition, hits mostly inhibitors. Nuclear receptor ROR-gamma (Mus musculus), P51450. AID 2551, 2010; note: potency is the fitted concentration of half-maximal effect; nearly all actives have a fitted effect of over 60% in size
Target sequence (P51450 whole entry, looked up, the tested form may be a part): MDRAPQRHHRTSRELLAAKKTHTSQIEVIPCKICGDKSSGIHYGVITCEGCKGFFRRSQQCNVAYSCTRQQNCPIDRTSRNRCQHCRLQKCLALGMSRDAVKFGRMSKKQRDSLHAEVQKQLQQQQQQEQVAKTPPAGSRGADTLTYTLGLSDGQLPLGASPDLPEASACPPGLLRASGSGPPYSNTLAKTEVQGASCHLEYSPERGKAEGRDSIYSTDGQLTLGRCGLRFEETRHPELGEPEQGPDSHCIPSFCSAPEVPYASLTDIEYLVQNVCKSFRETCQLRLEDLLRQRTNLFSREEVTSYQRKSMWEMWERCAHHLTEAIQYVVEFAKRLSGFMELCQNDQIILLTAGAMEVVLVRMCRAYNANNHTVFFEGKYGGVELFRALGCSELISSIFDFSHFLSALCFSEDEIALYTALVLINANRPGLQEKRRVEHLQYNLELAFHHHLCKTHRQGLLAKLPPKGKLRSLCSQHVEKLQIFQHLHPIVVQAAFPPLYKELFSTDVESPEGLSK
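Luciferase reporter read in Schneider cells carrying Gal4-RORγ (mouse) and UAS-Photinus luciferase; cells given compound 1 h before 700 uM copper sulfate induction, then incubated 20 h at ambient temperature.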
TrxR1 inh – qHTS Assay for Inhibitors of Mammalian Selenoprotein Thioredoxin Reductase 1 (TrxR1): qHTS; Thioredoxin reductase 1, cytoplasmic (Rattus norvegicus), O89049; recombinant rTrxR1, NADPH fluorescence consumption, selenite substrate; Potency, µM (top dose mostly 114 µM), inactives show at the highest dose activity change, negative = inhibition, usual class: inhibitors; 1% of 390,000 active; AID 588453, 2011; note: potency is the fitted concentration of half-maximal effect; nearly all actives have a fitted effect of over 65% in size
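Rat TrxR1 (90 nM in the dispensed reagent) was pre-reduced with 400 uM NADPH for 5 min at room temperature, then incubated with compound for 15 min. After 400 uM selenite was added, NADPH fluorescence (Ex 340/Em 450 nm) was followed for 8 min.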
FBPA coupling cs – qHTS Assay for Inhibitors of Fructose-1,6-bisphosphate Aldolase from Giardia Lamblia: Coupling assay counterscreen. coupling enzyme system counterscreen, AmpLite Red fluorescence. activity change, negative = inhibition, % at 58.2 µM, hits read low. 0.67% of 290,000 active. AID 2472, 2010; in the data active = activity change below about -30%
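Counterscreen of the coupled detection system alone, without aldolase: glyceraldehyde-3-phosphate coupling enzymes plus AmpLite Red readout. Compounds at 57.5 uM final, 10 min RT preincubation, 20 min RT reaction, fluorescence 525/598 nm.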
GALK inh – qHTS Assay for Inhibitors of Human Galactokinase (GALK) | Purified GALK, Kinase-Glo residual ATP luminescence | 0.007% of 270,000 active | P51570 | Potency, µM (series often up to 57.5 µM), without a hit: at the top dose activity change, negative = inhibition, actives largely listed as inhibitors; note: potency is the fitted concentration of half-maximal effect
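Luminescence from leftover ATP (Ultra-Glo luciferase/luciferin) served as read-out after a 1 h room-temperature reaction of 5 nM GALK with 35 uM ATP and 100 uM galactose.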
TrxR1 substrate – qHTS Assay for Substrates of Mammalian Selenoprotein Thioredoxin Reductase 1 (TrxR1): qHTS. Potency, µM (highest dose often 114 µM), for inactives: at the highest dose activity change, negative = substrate turnover. 0.01% of 390,000 active. Thioredoxin reductase 1, cytoplasmic (Rattus norvegicus), O89049. purified TrxR1 substrate turnover, NADPH consumption readout. AID 588456, 2011; note: potency is the fitted concentration of half-maximal effect; nearly all actives have a fitted effect of over 50% in size
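Rat TrxR1, dispensed at 90 nM, was prereduced with 400 uM NADPH (final) for 5 min at ~22 deg C, then incubated with compound 15 min before 400 uM selenite. A first-read NADPH fluorescence drop versus no-compound background flagged substrates.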
Gal4-VP16 FLuc – VP16 counterscreen qHTS for inhibitors of ROR gamma transcriptional activity | Drosophila S2 Gal4-VP16 UAS-luciferase, luminescence, 20 h | Potency, µM (doses to about 53.6 µM), inactives show top-dose activity, negative = inhibition, usual class: inhibitors | 3.5% of 310,000 active;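 note: Gal4-VP16 expression switched on by copper sulfate through the metallothionein promoter; potency is the fitted concentration of half-maximal effect; nearly all actives have a fitted effect of over 50% in size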
An asterisk follows results filed as active; ? = inconclusive; nt = no result shown; [ ] = dose if it differs, or a comment. Hits are enriched below; roughly 5.9% of the tested compounds scored in any of these assays. Unless noted, calls come from the whole dose curve; as a rule, active = well fitted curve in the direction sought with a large enough effect; inconclusive = small, poorly fitted or top-dose-only effect, or another doubt; inactive = no such curve, though single readings can be large; an effect the other way counts as inactive or inconclusive. % is set by controls: 0 for no effect and ±100 for the full control effect.

SMILES	RORgamma inh	TrxR1 inh	FBPA coupling cs	GALK inh	TrxR1 substrate	Gal4-VP16 FLuc
CC1COC2=C1C(=O)C(=O)c1c2ccc2c1CCCC2(C)C (stereo not given)	-10%	nt	-36*	nt	nt	-10%
Cc1c(/C(O)=C2/C(=O)C(=O)N(CCN3CCOCC3)C2c2ccccn2)cnn1-c1ccccc1 (stereo not given)	1.1µM*	-50%	-7	1%	-16%[57.1 µM]	?
O=C(CCNC(=O)c1ccccc1Cl)Nc1cc(C(F)(F)F)ccc1Cl	22%	3%	2	-2%	-12%	-1%
CC(NC(=O)Cc1ccc(S(=O)(=O)N2CCOCC2)s1)c1ccc(Br)cc1 (stereo not given)	nt	-15%	nt	nt	-17%	nt
CC1=NN(C(=O)Cn2nc([N+](=O)[O-])c(Br)c2C)C(O)(C(F)(F)F)C1 (stereo not given)	10µM*	9%	-2	1%	-5%	?
COCCNC(=O)c1onc(CSc2ccc(F)c(F)c2)c1C(=O)NCCOC	nt	11%[57.1 µM]	nt	nt	-7%[57.1 µM]	nt
Cc1cccc(NC(=S)NCCc2ccccc2)n1	0.56µM*	-23%	-16	0%	-4%[57.1 µM]	3.2µM*
Cc1sccc1/C=N/NC(=O)c1cccc2ccccc12	11µM*	-17%	-6	0%	-14%	?
CCOc1ccc(C2C(C(N)=O)=C(C)Nc3nc(-c4cccc(Cl)c4)nn32)cc1OC (stereo not given)	nt	-3%	nt	nt	-6%	nt
COc1cccc(/C=N/n2c(COc3ccccc3)n[nH]c2=S)c1OC	20µM*	?	5	-2%	-13%	?
Cc1cc2[nH]c(=O)c(=O)[nH]c2cc1S(=O)(=O)NCc1ccc(F)cc1	nt	-15%	nt	nt	71%	nt
COc1ccc(CNC(=O)CN=C2NC(=O)C(c3ccccc3)(c3ccccc3)N2)cc1	26%	1%	5	2%	-2%	-3%
COc1cc(/C=N/NC(=S)Nc2cccc(S(=O)(=O)N(C)C)c2)ccc1O	3.5µM*	?	1	-3%	-9%[57.1 µM]	3.5µM*
CC1CCC/C(=C\c2ccc(O)cc2)C1=O (stereo not given)	nt	-13%	nt	nt	-9%	nt
N#C/C(=C\Nc1ccc2cn[nH]c2c1)c1nc(-c2ccc(Cl)cc2)cs1	?	30%[57.1 µM]	-35*	-2%	7%[57.1 µM]	?
CCc1ccc(-c2cn3nc(C)c(C)nc3n2)cc1	7.1µM*	9%	-1	0%	119%	?
Cc1ccc(Cl)cc1NC(=S)N(CCN(C)C)C(C)c1ccccn1 (stereo not given)	10µM*	4%	0	-1%	3%	0%
COc1ccc(NC(=S)NCc2ccccc2Cl)c(OC)c1	13µM*	-17%[57.1 µM]	-5	2%	-13%	7.1µM*
COc1ccccc1Cn1c(CNS(=O)(=O)c2cccc([N+](=O)[O-])c2)nc2cccnc21	nt	0%[57.1 µM]	nt	nt	-6%[57.1 µM]	nt
Cc1ccsc1/C=N/n1c(-c2ccccn2)n[nH]c1=S	?	-40%	-1	2%	5%[57.1 µM]	?
Cn1c2c(c(=O)n(C)c1=O)C1(C(=O)Nc3ccccc31)C(C#N)=C(N)O2 (stereo not given)	?	-13%	-54*	-1%	2%	?
O=C(CC1SC(=NCCc2ccccc2)N(/N=C/c2cccs2)C1=O)Nc1ccc(Cl)cc1 (stereo not given)	0.5µM*	16%[57.1 µM]	-10	0%	-10%	0.79µM*
COc1ccc(C2c3[nH]c4ccccc4c3CCN2C(=O)c2cc3ncccn3n2)c(F)c1 (stereo not given)	?	-22%[57.1 µM]	-3	4%	-6%[57.1 µM]	7%
CCSc1nnnn1-c1cccc(C(=O)O)c1	nt	16%[57.1 µM]	nt	nt	-1%[57.1 µM]	nt
CCCc1cc2c(=O)c(-c3cscn3)c(C(=O)OCC)oc2cc1O	?	2%	-4	7%	-1%	-25%
SMILES	RORgamma inh	TrxR1 inh	FBPA coupling cs	GALK inh	TrxR1 substrate	Gal4-VP16 FLuc
O=C(CSc1nnc(NC(=O)c2c(F)cccc2F)s1)Nc1ccc(F)cc1	-40%	-17%[11.4 µM]	2	1%	0%[11.4 µM]	-7%
CC(C)(C)P(=O)(CO)c1ccccc1 (stereo not given)	-22%	-14%	-1	7%	-9%	-8%
Cc1ccc(/C=N/n2c(-c3ccccc3)n[nH]c2=S)cc1	?	3%	0	-5%	-3%	2.8µM*
O=C(NCCO)Nc1ccc2nsnc2c1	-1%	7%	-4	0%	32%	-9%
Oc1ccccc1-c1nnc(COc2ccc(Cl)cc2Cl)o1	2.5µM*	16%[57.1 µM]	2	0%	8%[57.1 µM]	4.5µM*
COc1cc(/C=C/C(=O)O)cc(S(=O)(=O)NCCO)c1OC	14%	?	0	1%	2%[57.1 µM]	-1%
CC(=O)Oc1ccccc1C(=O)OCCN=C1NS(=O)(=O)c2ccccc21	30%	28%[57.1 µM]	3	-3%	10%[57.1 µM]	10%
C(=N\Nc1nc2ccccc2s1)/c1ccc2c(c1)OCO2	7.9µM*	23%[57.1 µM]	2	-1%	8%[57.1 µM]	7.1µM*
CCC1=C2CC[C@H]3C(=O)N(C)C(=O)[C@H]3[C@H]2[C@@]2(Cc3ccccc3)C(=NCC3CC3)OC(=O)N2C1=O	17%	nt	2	nt	nt	-6%
CC(C)(C)C1CCc2c(sc(NC(=O)c3cc(C4CC4)on3)c2C#N)C1 (stereo not given)	5.6µM*	47%	3	0%	1%[57.1 µM]	?
COc1ccc(NC(=O)c2cc(-c3ccccc3)nc3c2cnn3C(C)C)cc1	nt	7%	nt	nt	-2%	nt
CCCC(=O)Nc1ccccc1OCc1cc(=O)n2cc(C)ccc2n1	nt	25%[57.1 µM]	nt	nt	9%[57.1 µM]	nt
COc1ccc(/C=N/Nc2nc(=O)[nH]nc2C)cc1OC	11µM*	-28%	0	-1%	-20%	8%
COc1cccc(/C=C2/Sc3ccc(C(=O)NCCN4CCCC4)cc3NC2=O)c1	-36%	19%	0	7%	0%	?
O=C(COc1ccc(/C=N/NC(=O)c2cc3ccccc3o2)cc1Cl)Nc1ccccc1	1.3µM*	53%	1	1%	244%	0.89µM*
O=S(=O)(c1ccc(Cl)c(NC(=S)N/N=C/c2c(F)cccc2F)c1)N1CCOCC1	2µM*	5%	-1	-1%	-5%	1.8µM*
c1ccc(-c2ccncc2)nc1	nt	13%	nt	nt	-2%	nt
S=C(NCc1ccco1)N/N=C/c1ccc(Cl)cc1	2.5µM*	-7%	1	4%	-6%	5.6µM*
Cc1cccc(S(=O)(=O)Nc2nc3ccccc3nc2NCc2ccco2)c1	5%	?	9	0%	9%	2%
COc1ccccc1Oc1ccc2c(c1)C(=O)N(c1ccc(O)cc1)C2=O	-20%	29%[57.1 µM]	2	-2%	3%[57.1 µM]	-23%
Cc1ccc(C)c(-c2nnc(NC(=O)Cc3ccccc3)o2)c1	1µM*	21%	nt	1%	4%	1.1µM*
COc1ccccc1CNc1ncnc2ccc(-c3ccccc3OC)cc12	?	nt	1	nt	nt	22µM*
C=CCn1c(CSCc2ccc(F)cc2)n[nH]c1=S	3.2µM*	-3%	4	7%	1%	3.5µM*
Cc1nn(C)c(C)c1CCC(=O)O	2%	12%[57.1 µM]	-12	1%	8%	-27%
